Among all 320,000 compounds or so, about 2,100 (0.66%) were called active. Roughly 53% stayed inconclusive and do not appear here. Calls come from the whole dose curve; as a rule, active = well fitted inhibition curve with a large enough effect in the signal ratio, with a control signal flat (not every such curve was filed as active); inconclusive = small, poorly fitted or top-dose-only effect, or effect the other way, or a change in a side signal; inactive = flat fitted curve, though single readings scatter; the % refers to the signal ratio. This excerpt belongs to a sample that is enriched for actives.
Potency is the fitted concentration of half-maximal effect.

This experiment in a line: qHTS Assay for Lipid Storage Modulators in Drosophila S3 Cells.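 For cell number change: cells counted by Cell Tracker Red CMTPX staining in the red channel.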 For lipid storage change, negative = inhibition: % is set by controls: 0 for no effect and ±100 for the full control effect. As to conditions: BODIPY lipid droplet fluorescence, 18-24 h, cells fed with added oleic acid; cell number change: measured here: cell count max response; series mostly up to 46.1 µM. The method in brief: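 Drosophila S3 cells loaded with oleic acid (400 uM, as added) and compounds at several concentrations; lipid droplets imaged by 488-nm laser-scanning cytometry, 500–530 nm intensity and object ratio to cell channel. Percent activity normalized to 20 uM Triacsin C.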
(In general: qHTS replaces the single test concentration by a dilution series.)
Turning to `C/C(=N/N=C1/NC(=O)CC(C(=O)Nc2ccccc2)S1)c1cccs1` (centres undefined), the Potency result was “inactive” and the cell number change is 1.13%.
On the same counts, the results for `COC(=O)C1(CCSC)NC(c2ccc(O)cc2)C2C(=O)N(c3ccc4c(c3)OCCO4)C(=O)C21` (centres undefined) are “inactive” and 9.07%.
For `CC(=O)NC(Cc1ccccc1F)C(=O)NC1CCN(C(=O)NCc2ccccc2)CC1` (centres undefined), the Potency is 6.51 µM (active) and the cell number change was -14.1%.
On the same counts, the results for `O=C(NCC(O)c1ccc2ccccc2c1)c1c(F)cccc1F` (centres undefined) are “inactive” and 4.67%.
In the same order, the values of `COc1ccc(CC(=O)NC2CC2)cc1OC` are “inactive” and 20.4%.
In the case of `COc1cc(NS(=O)(=O)c2ccc(N/C=C\C(=O)c3ccc(F)cc3)cc2)nc(OC)n1`, the Potency result is “inactive” and the cell number change was 2.61%.
In the same order, the values of `CCOCCCNC(=O)c1cccs1` are 6.51 µM (active) and 17.5%.
In the same order, the values of `COc1ccccc1NC(=O)CN1CCOCC1` are “inactive” and 25.4%.
In the same order, the values of `COc1ccccc1NC(=O)CCCNC(=O)Cn1cnc2sc(C)c(C)c2c1=O` are “inactive” and 9.46%.
With `COCCNC(=O)c1onc(CSc2nc3ccccc3[nH]2)c1C(=O)NCCOC`, the Potency result is “inactive” and the cell number change turned out to be -7.78%.
On the same counts, the results for `Cc1ccc(C2C(C(=O)c3cc4ccccc4o3)=C(O)C(=O)N2CCN2CCOCC2)cc1` (centres undefined) are “inactive” and -0.236%.
In the same order, the values of `COCCN(C(=O)CSc1nc2ccc(C)cc2[nH]1)c1c(N)n(Cc2ccccc2)c(=O)[nH]c1=O` are “inactive” and -11.3%.
In the same order, the values of `Cc1ccc(C(C[N+](=O)[O-])n2nc(C)cc2C)cc1` (centres undefined) are “inactive” and 28.9%.
For the compound `CN=C1S/C(=C\c2ccc(N3CCCC3)c(F)c2)C(=O)N1C`, the cell number change was determined as 2.34% and the lipid storage change, negative = inhibition was 4.4% [at 9.22 µM] (inactive).
For `O=S(=O)(Nc1ccncc1)c1ccc(Cl)cc1`, the Potency is 10.3 µM (active) and the cell number change is -14.9%.
In the same order, the values of `CC(OC(=O)Cc1ccc(Br)cc1)C(=O)NC1CCCCC1C` (centres undefined) are “inactive” and 5.28%.
Regarding `Cc1c(C(=O)NCCC2=CCCCC2)oc2ccc(S(=O)(=O)N3CCOCC3)cc12`, the Potency entry was “inactive” and the cell number change is -13.3%.
On the same counts, the results for `CSS(=O)(=O)c1cccc2cccnc12` are 2.59 µM (active) and -61.8%.
On the same counts, the results for `CC(=O)N1CCN(S(=O)(=O)c2cccc(C(=O)OCN3C(=O)c4ccccc4C3=O)c2)CC1` are “inactive” and 22.4%.
Take `O=c1[nH]n2cc(-n3cc([N+](=O)[O-])cn3)cnc2c1Br`: the Potency entry was “inactive”.
Consider `CCC(=O)c1ccc(OCC(=O)NNC(=O)c2cc(C)oc2C)cc1`, for which the cell number change came out at -5.72% and the lipid storage change, negative = inhibition was -5.26% [at 0.0737 µM] (inactive).
Consider `CCn1c(SC)nc2cc(S(=O)(=O)N3CCCCC3)ccc21`, for which the Potency result is “inactive” and the cell number change was -3.03%.
`Cc1ccc2[nH]c(=O)c(CN(CC3CCCO3)C(=O)c3cccs3)cc2c1` (centres undefined): the Potency entry was “inactive” and the cell number change is 31.3%.
In the same order, the values of `COc1ccc(S(=O)(=O)Nc2ccccc2N2CCOCC2)cc1[N+](=O)[O-]` are “inactive” and 0.857%.
In the same order, the values of `COc1ccc(NC(=O)C(CC(C)C)NC(=O)C2CCCCC2)c(OC)c1` (centres undefined) are “inactive” and -5.85%.
In the same order, the values of `Cc1ccc(OCC(=O)Nc2ccc(S(=O)(=O)N3CCOCC3)cc2)c(C)c1` are “inactive” and 25.8%.
For `Cc1noc(C)c1CCC(=O)NC1CCCN(Cc2ccc(CC(C)C)cc2)C1` (centres undefined), the Potency result is “inactive”.
As to `O=S(=O)(Nc1cccc(-n2cnnn2)c1)c1cc(Br)ccc1Br`, the Potency was 20.6 µM (active) and the cell number change is -10.7%.

(Values after PubChem BioAssay AID2685 (National Center for Advancing Translational Sciences (NCATS), 2010).)
